Results filed as inconclusive are left out. The source made the active and inactive calls. Calls come from the whole dose curve; as a rule, active = well fitted curve in the direction sought with a large enough effect; inconclusive = small, poorly fitted or top-dose-only effect, or another doubt; inactive = no such curve, though single readings can be large; an effect the other way counts as inactive or inconclusive.
How the values were obtained:
[1] = Cellular Toxicity (caspase-3) NIH 3T3 (AID 666);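 note: caspase signal read after 16 h compound exposure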
In short: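 Mouse NIH 3T3 fibroblasts (1000 cells/well) were treated with compound for 16 hr at 37°C in complete medium; caspase-3/7 activity was read by Caspase-Glo luminescence. Normalized to DMSO and 100 uM tamoxifen; AC50 from Hill fits.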

[2] = biological target: Cytochrome P450 3A4 (Homo sapiens) (UniProt P08684); assay: qHTS Assay for Activators of Cytochrome P450 3A4 (AID 885); note: nearly all actives have a fitted effect of over 65% in size
Sequence of Cytochrome P450 3A4 (Homo sapiens) (P08684 whole entry, looked up): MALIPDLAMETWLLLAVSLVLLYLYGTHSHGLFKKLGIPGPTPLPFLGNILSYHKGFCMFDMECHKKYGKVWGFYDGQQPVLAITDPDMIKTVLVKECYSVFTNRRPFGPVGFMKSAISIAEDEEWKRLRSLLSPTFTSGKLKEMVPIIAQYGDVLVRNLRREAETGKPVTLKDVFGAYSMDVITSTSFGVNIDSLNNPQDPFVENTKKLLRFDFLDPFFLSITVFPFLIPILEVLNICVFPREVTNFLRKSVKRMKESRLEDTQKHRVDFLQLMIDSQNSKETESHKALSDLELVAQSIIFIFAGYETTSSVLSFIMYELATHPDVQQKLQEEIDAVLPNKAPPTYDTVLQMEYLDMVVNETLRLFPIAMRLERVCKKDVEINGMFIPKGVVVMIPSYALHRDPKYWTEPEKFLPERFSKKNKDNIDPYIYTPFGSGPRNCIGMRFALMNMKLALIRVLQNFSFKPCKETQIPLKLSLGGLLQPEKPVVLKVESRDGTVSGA
In short: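 Quantitative HTS format: compounds preincubated with 20nM human CYP3A4 and Luciferin-PPXE substrate at KM, reaction started by NADPH regeneration, stopped after 60 min, luciferase luminescence read 20 min later.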

[3] = MultiTox-Fluor Cytotoxicity Assay - LYMP1-001 - Dead Cells (AID 946)
In short: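 In this qHTS, 15 uM tetraoctylammonium bromide defined 100% and DMSO defined basal activity. Lymphoblastoid cells (LYMP1-001, 2500 per well) received compound for 16 hr at 37 C before a fluorogenic dead-cell substrate readout at 485/520 nm.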

[4] = MultiTox-Fluor Cytotoxicity Assay - LYMP1-001 - Live Cells (AID 947)
[5] = Cell Viability - LYMP1-002 - Assay at 16 hr (AID 948)
In short: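 In this qHTS, lymphoblastoid LYMP1-002 cells (human) receive compounds for 16 hr at 37 C. Viability is taken from CellTiter-Glo ATP luminescence, and AC50 derives from standard Hill fits.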

[6] = MultiTox-Fluor Cytotoxicity Assay - LYMP1-002 - Live Cells (AID 955)
In short: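 Human lymphoblastoid LYMP1-002 cells, 2500/well in complete medium, rested 5 hr at 37 C, then exposed to compounds for 16 hr at 37 C. Live-cell protease cleavage of GF-AFC read by fluorescence (Ex/Em 405/510) after 60 min at room temperature; AC50 from Hill fits.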

[7] = MultiTox-Fluor Cytotoxicity Assay - LYMP1-002 - Dead Cells (AID 960); note: nearly all actives have a fitted effect of over 60% in size
In short: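 Human lymphoblastoid cells (LYMP1-002), 2500/well in complete medium, were exposed to compounds for 16 hr at 37 C. Dead-cell protease activity was read as bis-AAF-R110 fluorescence (Ex/Em 485/520), normalized to DMSO and 15 uM tetraoctylammonium bromide; AC50 from Hill fits.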

[8] = MultiTox-Fluor Cytotoxicity Assay - LYMP1-003 - Dead Cells (AID 961); note: nearly all actives have a fitted effect of over 70% in size
In short: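 Acute toxicity is scored as increased dead-cell protease activity in human lymphoblastoid LYMP1-003 cells after 16 h compound exposure in complete culture medium. Activity is normalized to DMSO basal and 15 uM tetraoctylammonium bromide as full response.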

[9] = MultiTox-Fluor Cytotoxicity Assay - LYMP1-003 - Live Cells (AID 962);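 note: cytotoxic hits lower the live-cell protease signal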
In short: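 LYMP1-003 human lymphoblastoid cells (2500/well) in complete medium were preincubated 5 hr at 37 C, then exposed to compounds for 16 hr at 37 C. Live-cell protease cleavage of GF-AFC read by fluorescence (Ex/Em 405/510); AC50 from Hill fits.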

[10] = Cell Viability - LYMP1-003 - Assay at 24 hr (AID 963)
In short: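 Human lymphoblastoid LYMP1-003 cells (2500/well) were rested 5 hr at 37 C, then exposed to compounds in complete medium for 24 hr at 37 C. Cellular ATP was quantified by CellTiter-Glo luminescence, and AC50 values came from Hill fits of concentration-response data.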

[11] = Cell Viability - LYMP1-003 - Assay at 40 hr (AID 964); note: series mostly up to about 92 µM; nearly all actives have a fitted effect of over 60% in size
In short: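 Human lymphoblastoid LYMP1-003 cells, 2500/well in complete medium, rested 5 hr at 37 C, then exposed to compounds for 40 hr at 37 C. Viability read as intracellular ATP by CellTiter-Glo luminescence; AC50 from Hill fits of concentration-response data.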

[12] = Cell Viability - LYMP2-003 (AID 965);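 note: cells exposed to compounds for 24 h before reading; nearly all actives have a fitted effect of over 50% in size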
In short: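 qHTS, human lymphoblastoid line, 2500 cells/well, complete medium. 24 h drug, 37 C. ATP-based luminescent readout; Hill-fit AC50.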

[13] = Cell Viability - LYMP2-004 (AID 966); note: nearly all actives have a fitted effect of over 65% in size
In short: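 Human lymphoblastoid cells (2500/well) in complete medium were treated with compounds for 24 hr at 37 C, then intracellular ATP was measured by CellTiter-Glo luminescence. AC50 values came from Hill-equation fits of concentration-response data.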

[14] = Cell Viability - LYMP2-009 (AID 968); note: series mostly up to about 92 µM; nearly all actives have a fitted effect of over 55% in size
[15] = Cell Viability - LYMP2-011 (AID 969); note: nearly all actives have a fitted effect of over 60% in size
In short: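 Human lymphoblastoid cells (2500/well) were plated in complete medium, preincubated 5 hr at 37 C, then exposed to compounds for 24 hr at 37 C. Intracellular ATP was read by CellTiter-Glo luminescence, and AC50 came from Hill-equation concentration-response fits.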

[16] = Cell Viability - LYMP2-013 (AID 970); note: series mostly up to about 92 µM; nearly all actives have a fitted effect of over 55% in size
In short: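 Human lymphoblastoid cells, 2500/well, were preincubated 5 hr at 37 C, then treated with compounds for 24 hr at 37 C in complete medium. Intracellular ATP was read by CellTiter-Glo luminescence; AC50 from Hill-equation fits of concentration-response data.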

[17] = Cell Viability - LYMP2-015 (AID 971); note: nearly all actives have a fitted effect of over 55% in size
In short: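 Human lymphoblastoid cells (2500/well) in complete medium were preincubated 5 hr at 37 C, then compound-treated 24 hr at 37 C. Intracellular ATP was read by CellTiter-Glo luminescence after 30 min at room temperature; AC50 came from Hill-equation concentration-response fits.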

[18] = Cell Viability - LYMP2-017 (AID 972); note: series mostly up to about 92 µM; nearly all actives have a fitted effect of over 55% in size
In short: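 Human lymphoblastoid cells (2500/well) were seeded in complete medium, held 5 hr at 37 C, then exposed to compounds for 24 hr at 37 C. Intracellular ATP was read by CellTiter-Glo luminescence after 30 min at room temperature, with AC50 values from Hill-equation fits.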

[19] = Cell Viability - LYMP2-019 (AID 973); note: nearly all actives have a fitted effect of over 55% in size
In short: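 Human lymphoblastoid cells were seeded at 2500 cells/well, preincubated 5 hr at 37 C, then exposed to compounds for 24 hr at 37 C in complete medium. Intracellular ATP was measured by CellTiter-Glo luminescence; AC50 from Hill fits.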

[20] = Cell Viability - LYMP2-021 (AID 974)
In short: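 Human lymphoblastoid cells (2500/well) were preincubated 5 hr at 37 C, then exposed to compounds for 24 hr at 37 C in complete medium. Intracellular ATP was read by CellTiter-Glo luminescence; AC50 came from Hill-equation fits of concentration-response data.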

[21] = Cell Viability - LYMP2-023 (AID 975)
In short: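 Human lymphoblastoid cells (2500/well) were preincubated 5 hr at 37 C, then exposed to compounds for 24 hr at 37 C in complete medium. Cellular ATP was read by CellTiter-Glo luminescence, and AC50 came from Hill-equation fits.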

[22] = Cell Viability - LYMP2-025 (AID 976); note: series mostly up to about 92 µM
In short: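 Human lymphoblastoid LYMP2-025 cells (2500/well) were pre-incubated 5 hr at 37 C, then treated with compounds for 24 hr at 37 C in complete medium. Viability was read as intracellular ATP by CellTiter-Glo luminescence; AC50 from Hill fits.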

[23] = Cell Viability - LYMP2-002 (AID 977);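 note: series mostly up to about 92 µM; compound exposure lasted 24 h at 37 °C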
In short: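 Cytotoxicity is scored as concentration-dependent loss of cellular ATP in a human lymphoblastoid line after 24 hr compound treatment at 37 C. AC50 is obtained by modelling concentration-response data with the Hill equation.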

[24] = Cell Viability - LYMP2-006 (AID 978); note: series mostly up to about 92 µM; nearly all actives have a fitted effect of over 60% in size
In short: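 In this cytotoxicity screen, the human lymphoblastoid line grew in complete medium with test compounds for 24 hr at 37 C. Cellular ATP served as the viability signal.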

Measured: Potency

COC1=CC(=O)OC(CCc2ccccc2)C1 (centres undefined)
inactive: all assays above

Source: PubChem BioAssay (NCATS)
